GALR2 blocker: antagonists of human galanin receptor 2 (GALR2) | inhibition, % at 4 µM | GALR2-expressing cells, antagonist mode | O43603 | actives 0.39% (n = 140,000); in the data active means inhibition above about 27%;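 further: cells stimulated with galanin 1-16 at roughly its EC80; 0% = agonist challenge control and 100% = basal control without agonist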
Target sequence (O43603 whole entry, looked up): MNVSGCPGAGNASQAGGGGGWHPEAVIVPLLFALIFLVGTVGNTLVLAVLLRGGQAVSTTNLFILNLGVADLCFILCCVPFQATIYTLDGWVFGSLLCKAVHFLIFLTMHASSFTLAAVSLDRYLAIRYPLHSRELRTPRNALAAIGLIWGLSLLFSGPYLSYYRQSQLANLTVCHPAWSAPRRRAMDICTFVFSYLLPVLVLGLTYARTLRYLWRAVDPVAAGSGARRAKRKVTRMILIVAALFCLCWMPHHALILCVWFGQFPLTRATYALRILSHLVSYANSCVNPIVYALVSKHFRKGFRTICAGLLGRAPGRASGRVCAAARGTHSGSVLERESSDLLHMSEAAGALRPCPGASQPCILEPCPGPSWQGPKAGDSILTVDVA
GALR2 ag: agonists of human galanin receptor 2 (GALR2); O43603; actives 0.48% (n = 140,000); activation, % (concentration not given with the values); AID 803; GALR2-expressing cells, agonist activation read-out; in the data active means activation above about 5%, passing the limit was not always enough;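 further: 0% = vehicle buffer wells and 100% = reference agonist at full effect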
S1P2 ag: activates the human S1P2 receptor; O95136; S1P2-expressing cell line, agonist reporter read-out; activation, % at 4.5 µM; actives 0.46% (n = 97,000); in the data active means activation above about 16%;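 further: 0% = vehicle low control and 100% = maximal reference agonist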
S1P2 blocker: blocks the human S1P2 receptor; O95136; cell-based S1P2 antagonist assay, inhibition at 5 uM; inhibition, % at 5 µM; actives 0.21% (n = 97,000); AID 736; in the data active means inhibition above about 45%;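 further: CRE beta-lactamase reporter cells expressing human S1P2 stimulated with S1P; 0% = agonist at EC80 alone and 100% = agonist plus reference antagonist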
An asterisk follows results filed as active; · = no result given. This is a sample that favours compounds with a hit; in the whole collection about 1.2% have one here.

SMILES	GALR2 blocker	GALR2 ag	S1P2 ag	S1P2 blocker
O=C(O)CNS(=O)(=O)c1ccc(Br)s1	9	-1	·	·
COc1ccc2cc3c(N)nn(C(=O)c4cccc([N+](=O)[O-])c4)c3nc2c1	-2	8.0*	·	·
COc1cccc(-c2nnc3n2N=C(C(C)(C)C)CS3)c1	20	-2	-8	98*
C=CCn1c(=N)c(C(=O)NCCCOC)cc2c(=O)n3ccccc3nc21	-3	23*	30*	-33
Cc1cc(C(=O)N/N=C/c2cc(Cl)cc([N+](=O)[O-])c2O)c2ccccc2n1	-13	-2	·	·
CC(C)Cn1c(N)c(C(=O)CSc2ccc3c(c2)OCCO3)c(=O)n(C)c1=O	11	-2	-3	54*
c1ccc(CN2CCN(C3=Nc4cccc5cccc3c45)CC2)cc1	-1	-3	-1	4
NC(=O)c1nn(-c2ccccc2)nc1NC(=O)Cn1nnc(-c2ccccc2)n1	-2	5.2*	·	·
COc1ccccc1C1CC(c2cccs2)=Nc2ccccc2S1 (stereo unspecified)	8	5	-2	2
CC1CN(C(=O)c2ccn(C)n2)CC(C)O1 (stereo unspecified)	7	-1	·	·
O=C(N/N=C/c1ccccc1OCc1ccccc1)c1cccs1	22	-1	·	·
COc1ccc(CC(=O)Nc2cccc(-c3nnc(-c4ccccc4)o3)c2)cc1OC	12	-1	-6	56*
Cc1noc2ncnc(Sc3ccc(Cl)cc3)c12	18	-2	-4	34
CCC(=O)c1cc2c(C)cc(=O)oc2c(C)c1O	3	0	119*	-17
O=C(Nc1ccc(-c2nc3ccc(NC(=O)c4cccs4)cc3[nH]2)cc1)c1cccs1	28*	4	-4	1
CCCCC(CC)Cn1c(N)c(C#N)c2nc3ccccc3nc21 (stereo unspecified)	-15	35*	50*	-61
COc1cccc(-c2nnc3n2N=C(c2cc(OC)ccc2OC)CS3)c1	2	-1	10	-21
CCn1c(=O)cc(SCC(=O)Nc2cc(OC)c(OC)c(OC)c2)c2ccccc21	-1	-1	20*	-48
COc1cc(S(=O)(=O)N2CCN=C2c2ccccc2)ccc1F	2	-2	27*	2
CCC(=O)c1cc2c(C)cc(=O)oc2c(C)c1OC(C)=O	2	1	·	·
C=CCn1c(=N)c(C(=O)NCCCOC)cc2c(=O)n3cc(C)ccc3nc21	-14	16*	19*	-38
Cn1c(-c2sc(=S)n(-c3ccccc3)c2N)nc2ccccc21	19	-2	32*	2
Cc1ccc(-c2cc(C(F)F)nc(NCc3cccnc3)n2)cc1	-6	5.0*	-7	-12
CCOC(=O)c1sc2nccc(N(C)C)c2c1N=CNOCc1c(F)cccc1Cl	-16	0	33*	-16
S=C(NCc1ccccn1)Nc1ccc(Cl)c(Cl)c1	1	-2	-5	47*
SMILES	GALR2 blocker	GALR2 ag	S1P2 ag	S1P2 blocker
CCSc1nnc([C@H](Cc2ccccc2)NC(=O)OC(C)(C)C)o1	-3	0	-4	-3
Cc1ccc(C2CC(c3ccccc3)=NN2c2ccccc2)o1 (stereo unspecified)	-9	7.1*	·	·
CCc1nc(NCCC(C)C)c(C#N)c2c1CCCC2	10	-1	-5	-18
CCN(Cc1ccncc1)S(=O)(=O)c1ccc(C(C)=O)cc1	19	-1	·	·
Cc1cc(C)n2nc(S(=O)(=O)N(C)c3ccccc3)nc2n1	2	0	52*	-5
Cc1ccccc1Nc1nc(N)nc(COC(=O)c2cccc(S(=O)(=O)N(C)C)c2)n1	-12	0	·	·
COc1cc2c(cc1OC)-c1cc(Nc3ccc4c(c3)OCCO4)nc(=O)n1CC2	-12	-2	20*	-51
Cc1ccc(SCC(=O)Nc2ccc(F)cc2[N+](=O)[O-])cc1C	-1	-2	·	·
CNC(=O)c1cc2c(=O)n3cc(C)ccc3nc2n(C(C)C)c1=N	0	16*	18*	-18
CCN(CC)c1nc(C#N)cc(-c2ccc(OC)cc2)n1	-9	1	19*	-22
COc1ccccc1NS(=O)(=O)c1cc([N+](=O)[O-])ccc1N/N=C/c1c[nH]c2ccccc12	6	-3	-15	62*
Cc1ccc(-c2cc(C(F)(F)F)c(C#N)c(SCCC#N)n2)o1	-7	7	17*	-27
O=C(CCc1ccccc1)NNC(=S)NC(=O)c1ccccc1	-1	-2	-9	-1
CCCn1c(=NC(=O)c2ccco2)c(C(=O)OCC)cc2c(=O)n3ccccc3nc21	-3	2	7	-51
Cc1cccc(NC(=S)N(c2ccccc2)C(C)C)c1C	-2	0	·	·
COc1ccc(C(=O)C(CCCCC(CN(C)C)C(=O)c2ccc(OC)cc2)CN(C)C)cc1 (stereo unspecified)	7	-3	-1	11
c1ccc(-n2nnnc2Oc2cccc3cccnc23)cc1	-1	-3	-9	16
COc1ccccc1C1CN(c2ccc(F)cc2F)N=C1c1cccs1 (stereo unspecified)	-13	37*	17*	-33
c1ccc(C2=Nn3c(nnc3-c3n[nH]c4c3CCC4)SC2)cc1	-5	-2	-11	2
CS(=O)(=O)c1nc(-c2ccccc2)cc(C(F)(F)F)n1	54*	5	·	·
O=c1c2ccccc2nc(-c2ccc(Cl)cc2)n1C1CCS(=O)(=O)C1 (stereo unspecified)	2	-1	-6	19
CC(C)OCC1CC(CC(=O)NC(=S)Nc2cccc([N+](=O)[O-])c2)C(=O)O1 (stereo unspecified)	-3	-1	47*	-2
COc1cc2c(cc1OC)C(COc1ccc3c(C)cc(=O)oc3c1)N(C(=O)c1ccco1)CC2 (stereo unspecified)	2	-1	21*	-8
Cc1cc(C)n2nc(SCc3cc(=O)n4ccccc4n3)nc2n1	-10	-1	20*	-49
Cc1cccc2cc(C(c3nnnn3CC3CCCO3)N3CCc4ccccc4C3)c(=O)[nH]c12 (stereo unspecified)	1	-2	128*	6
SMILES	GALR2 blocker	GALR2 ag	S1P2 ag	S1P2 blocker
O=C(NCc1ccco1)c1cc2ccc(O)cc2oc1=O	-70	145*	82*	-174
CCCCCCc1cc2cc(-c3nnc(-c4ccccc4OC)o3)c(=O)oc2cc1O	-11	2	7	-8
Cc1cc(C(=O)NCC(=O)OCC(=O)Nc2ccc(OC(F)F)cc2)ccc1[N+](=O)[O-]	-1	-1	·	·
CCOC(=O)c1sc2nccc(N(C)C)c2c1N=CNOCc1ccccc1	-14	3	6	-3
CCOc1cc(CNCCc2ccc(S(N)(=O)=O)cc2)ccc1OCc1ccc(Cl)cc1	9	1	-5	61*
O=C(COC(=O)c1cccc(Cl)c1)Nc1cc(Cl)ccc1Oc1ccccc1	-15	0	·	·
Cc1ccccc1-n1c(SCc2cc(=O)n3ccccc3n2)nc2[nH]ncc2c1=O	2	0	24*	-45
CCOC(=O)c1cc(-c2ccc3c(c2)OCCO3)nc2c1c(C)nn2CCC#N	-1	7.1*	-5	-35
NC(=O)COC(=O)CNC(=O)c1ccc(Cl)cc1	-5	-2	-1	0
Cc1cc(-n2c(=O)c(C#N)cc3c(=O)n4ccccc4nc32)no1	-37	31*	·	·
COC(=O)CN1CCN(C(c2ccccc2)c2ccccc2)CC1	3	0	-15	-2
O=C(O)c1ccc2c(c1)C(=O)N(c1ccc(Cl)cn1)C2=O	-11	1	-1	-8
OCCn1c(CSc2nnc(-c3ccco3)n2-c2ccccc2)nc2ccc(Cl)cc21	-21	0	34*	-23
COc1ccc(CCNS(=O)(=O)c2ccc3c(c2)CCN3C(=O)C2CC2)cc1OC	-8	-1	-5	-8

Screens (PubChem BioAssay)
